# Measured values: PubChem BioAssay AID504444 (National Center for Advancing Translational Sciences (NCATS), 2011)
# Where “and” joins values, the source holds several entries; their conditions need not be identical. Equal entries are not always repeated. In all, about 360,000 compounds went through this assay and about 7,500 (2.1%) were called active. Another 20% or so got no clear call; they are omitted. This is one part of a sample in which actives are shown more often than they occur. Values without a mark were called inactive. Calls follow the shape of the dose curve; as a rule, active = well fitted inhibition curve with a large enough effect; inconclusive = small, poorly fitted or top-dose-only effect, or effect the other way; inactive = flat fitted curve, though single readings scatter.
# Experiment: Nrf2 qHTS screen for inhibitors; also: nearly all actives have a fitted effect of over 60% in size
# Conditions: A549 ARE-Fluc reporter, luciferase luminescence, 18-24 h; series mostly up to 46 µM; activity change, negative = inhibition: at the top concentration
# How it was run: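 Concentration-response testing used A549 ARE_Fluc cells at 5000 cells/well. Following an 18-24 h compound incubation, viability was read by fluorescence (Ex 405/Em 525) and luciferase output by luminescence.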
# % is scaled to controls: 0 for no effect and ±100 for the full control effect; potency is read from the fitted curve at half-maximal effect.
SMILES,"activity change, negative = inhibition",Potency
CCCC12CN3CC(CCC)(CN(C1)C3c1c[nH]c3ccc(OC)cc13)C2=O (stereo not given),-15.7%,
COc1cc(CNCCSc2nnnn2C)ccc1OCc1ccc(Cl)cc1Cl,-13.7%,
COc1ccc(-c2cn3nc(N4CCC(C(=O)Nc5cccc(C)c5C)CC4)sc3n2)cc1,8.32%,
CC(C)(C)c1cc(C(=O)N/N=C/c2ccc([N+](=O)[O-])s2)n[nH]1,,20.6 µM (active)
Cc1cccc(C=CC(=O)c2ccc(Cl)cc2)c1,-8.77%,
Cc1ccccc1CS(=O)(=O)CC1Nc2ccc(C(=O)NCc3ccc(Cl)cc3)cc2NC1=O (stereo not given),21.9%,
CC1CCCN(C(=O)CN2C(=O)c3ccccc3S2(=O)=O)C1 (stereo not given),-11.1%,
C=CCC[C@@H](Cc1ccc(F)cc1)C(=O)OC[C@H](Cc1c[nH]c2ccccc12)NC(=O)[C@@H](CC=C)CC(=O)N(CCO)Cc1ccccc1,,20.6 µM (active)
Cc1ccc(Nc2c(-c3ccc(C)cc3)nc3cnccn23)cc1,-2.28% [at 9.27 µM],
CCCc1ccc(-c2c(C)sc(NC(=O)c3ccnn3C)c2C#N)cc1,,13 µM (active)
CC(=O)c1c(C)[nH]c(C(=O)OCC(=O)Nc2cc(S(=O)(=O)N3CCCCC3)ccc2C)c1C,-24%,
Clc1cccc(N=C2NN=C(c3ccc4c(c3)OCCO4)CS2)c1,,5.17 µM (active)
CCCCCCCCNS(=O)(=O)CCNC1CCCCC1,17.5%,
Cc1nn(-c2ccccc2)c(C)c1NC(=O)CCl,-1.19%,
Cc1cc(-c2ccc(C)c(S(=O)(=O)Nc3ccc(S(N)(=O)=O)cc3)c2)on1,2.52%,
COc1ccc(NC(=O)CN2CCCN(Cc3ccccc3)S2(=O)=O)cc1,13.6%,
Cc1ccc(C)n1-c1nnc(N2CCC(C(=O)NCc3ccccc3Cl)CC2)s1,4.84%,
Cc1cccc(N=C2NC(=O)/C(=C/c3cn(C)c4ccccc34)S2)c1,,14.6 µM (active)
COc1ccc2[nH]c3c(c2c1)CCN1C(=O)C(CC(=O)NCCCN(C)C)C[C@H](C(=O)N2CCOCC2)[C@@]31CCC1CCCC1 (stereo not given in full),13.5%,
Cc1ccc(-c2nc3cccc(C)n3c2Nc2ccc3c(c2)OCCO3)cc1,-3.89%,
COc1ccccc1C(=O)Nc1c(C(=O)N(C)Cc2ccccc2)sc2nc(C)c(Cl)c(C)c12,,14.6 µM (active)
Cc1ccc(N2CCN(C3=NC(=O)/C(=C\c4cccs4)S3)CC2)cc1,-1.2%,
O=C(Nc1nc2c(F)cc(F)cc2s1)C1COc2ccccc2O1 (stereo not given),0%,
O=[N+]([O-])c1ccccc1/C=C/CN1CCC(O)CC1,-10.8%,

SMILES,"activity change, negative = inhibition",Potency
COc1ccc(C2Nc3ccccc3C(=O)N2Cc2ccc(CNC(=O)CO)cc2)cc1COc1ccc(NC(C)=O)cc1 (stereo not given),-24.4%,
CCCN(CC(=O)Nc1ccccc1C)C(=O)c1ccc(OCC(=O)N2CCOCC2)c(OCC)c1,1.1%,
Cc1nc2ccc(NC(=O)c3cccc(S(=O)(=O)N4CCOCC4)c3)cc2s1,,18.4 µM (active)
Cc1ccc(NC(=O)c2ccc(S(=O)(=O)NCC3CCCO3)cc2)cc1C (stereo not given),2.39%,
CN(C)S(=O)(=O)c1ccc(NC(=O)N2CCOCC2)cc1,12.1%,
COc1ccc(C(CNC(=O)c2cccc(S(=O)(=O)Nc3ccccc3Cl)c2)N2CCOCC2)cc1 (stereo not given),,18.4 µM (active)
CCn1cc2nc(SCc3cccc(F)c3)n(CCc3ccccc3)c(=O)c2n1,,23.1 µM (active)
O=C(c1ccc(Cl)c(S(=O)(=O)N2CCCCCC2)c1)N1CCN(c2ccc(O)cc2)CC1,,23.1 µM (active)
CCOC(=O)c1ccccc1C(=O)N1CCOCCOCCOCC1,14.3%,
CC1CCCCN1S(=O)(=O)c1ccc(C(=O)Nc2nnc(-c3cccs3)o2)cc1 (stereo not given),,13 µM (active)
COCCCNC(=O)/C=C/c1ccc(OCc2c(F)cccc2Cl)cc1,-21%,
Cc1cc(C)cc(NS(=O)(=O)c2cc3c(cc2C)NC(=O)CO3)c1,18.1%,
COc1ccc(NC(=O)CCN2CCN(CCO)CC2)cc1,3.24%,
C=CCn1c(SCc2cccc(F)c2)nc2cc(C(=O)N3CCC(C(N)=O)CC3)ccc2c1=O,3.26%,
COc1ccc(N2CCN(Cc3nc4c(c(=O)[nH]c(=O)n4C)n3Cc3ccc(Cl)cc3)CC2)cc1,2.8%,
CCOC(=O)c1c(-c2ccc(OC)cc2)oc2ccc(OCc3ccc(C(=O)OC)cc3)cc12,-9.39%,
COc1ccc(-c2csc(NC(=O)c3ccc(N4C(=O)CCC4=O)cc3)n2)cc1OC,-0.264%,
Cc1ccc(NC(=O)CCC(=O)N2CCC(c3ccccc3)=N2)cc1S(=O)(=O)N1CCCCC1,-25.3%,
O=[S+]([O-])(c1ccc2c(c1)OCCO2)N1CCN([S+](=O)([O-])c2c(Cl)cc(Cl)cc2Br)CC1,4.14%,
COc1cc(CNCCN(C)C)ccc1OCc1c(F)cccc1Cl,-10.3%,
COc1ccc(S(=O)(=O)N2CCN(C(=S)NCC3CCCO3)CC2)cc1OC (stereo not given),-20.4%,
CCCn1c(NCc2ccc(N(CC)CC)cc2)nc2ccccc21,1.93%,
C[C@]12CCC(=O)C=C1C=CC1C2CC[C@@]2(C)C1CC[C@@]21CCC(=O)O1 (stereo not given in full),-16.2%,
CCOC(=O)N1CCC(NC(=O)c2cnn(-c3cccc(C)c3)c2C2CCN(C(=O)OC(C)(C)C)CC2)CC1,11.3%,

SMILES,"activity change, negative = inhibition",Potency
CCCCNC(=O)c1ccc2c(c1)NC(=O)C(C(C)C)N2 (stereo not given),-6.85%,
NS(=O)(=O)c1ccc(CCNC(=O)CNC(=O)Cc2ccccc2)cc1,4.33%,
Cc1cc(=O)n2[nH]c(-c3cccc(Cl)c3)cc2n1,7.12%,
CC1(C)O[C@@H]2CC3C4C[C@H](F)C5=CC(=O)C=CC5(C)C4C(O)CC3(C)[C@]2(C(=O)CO)O1 (stereo not given in full),,0.0046 µM (active)
CCN1CCC(O)(/C=C/c2ccc(C)cc2)C(C(=O)/C=C/c2ccc(C)cc2)C1 (stereo not given),-22.3%,
O=C(NNC(=O)c1ccc(-c2ccccc2)cc1)Nc1ccccc1,26.6%,
O=C(CN1C(=O)NC2(CCCCCCC2)C1=O)NCc1ccc(F)cc1,8.87%,
Cc1cccc(N2CCN(C3=C(c4ccccc4)C(=O)c4ccccc43)CC2)c1C,-4.19%,
CCc1ccccc1NC(=O)Cn1c(=O)n(CC2CCC(C(=O)NCCc3ccccc3)CC2)c(=O)c2ccccc21 (stereo not given),15.4%,
CCCN(CC(=O)Nc1ccccc1C)C(=O)c1cc(=O)[nH]c2ccccc12,11.2%,
CCN1CCN(CCNC(=O)c2ccc(/C=C3/Sc4ccccc4N(Cc4cccc(C)c4)C3=O)cc2)CC1,6.25%,
COc1cc(C(=O)NCC(c2ccco2)N2CCCC2)ccc1OCc1ccccc1 (stereo not given),7.02%,
Cc1cccc(N2CCN(C(=O)c3oc(=O)c4ccccc4c3-c3ccccc3)CC2)c1C,-3.23%,
Cc1ccc(S(=O)(=O)N2CCN(c3ncnc4ccccc34)CC2)cc1,,2.31 µM (active) and 8.2 µM (active)
CCCCNC(=O)CSc1nc2ccc(NC(=O)CSc3nnc(N)s3)cc2s1,,16.4 µM (active)
CCOC(=O)c1cnc(SCC(=O)NCc2ccco2)nc1N,-21.5%,
O=C(N/N=C/c1ccccn1)c1cccnc1,-21%,
CCOc1cc(N2CCOCC2)c(OCC)cc1NC(=O)COc1cccc2cccnc12,,20.6 µM (active)
COc1ccc2c(c1)CCc1c(C(=O)Nc3cc(C)ccc3O)noc1-2,10.4%,
O=C(/C=C/c1ccccc1)N/C(=C/c1ccccc1)C(=O)Nc1ccccc1O,17.7%,
O=C(Nc1cccc(Cl)c1N1CCOCC1)c1cccnc1,-6.75%,
COc1ccc(C2Nc3ccc(NC(=O)COC(C)=O)cc3C(=O)N2Cc2ccccc2)cc1COc1ccc(NC(C)=O)cc1 (stereo not given),-7.8%,
CCOc1ccc(CCNC(=O)c2cc3c(=O)n(C)c4ccccc4c3n2C)cc1,-11.9%,
O=C(O)c1ccccc1C(=O)Nc1nc(-c2ccccc2)cs1,5.28%,

SMILES,"activity change, negative = inhibition",Potency
C=CCNc1scc(-c2ccccc2)[n+]1CC=C,17.2%,
Cc1ccccc1NC(=O)Cn1c(=O)n(CC2CCC(C(=O)NCCc3ccccc3)CC2)c(=O)c2ccccc21 (stereo not given),5.11%,
CCc1cccc(NC(=O)CN(c2ccc(C)c(C)c2)S(=O)(=O)c2ccsc2C(=O)OC)c1,2.91%,
COc1ccc(CNc2nc(-c3ccc(Cl)cc3)cc(C(F)(F)F)n2)cc1,0.506% [at 9.27 µM],
CCOc1ccc2oc(=O)cc(CN3CCN(C(=O)c4ccc(F)cc4)CC3)c2c1,11.7%,
CC1C(C)N(C(=O)CCl)c2ccccc2N1C(=O)CCl (stereo not given),,18.4 µM (active)
COc1ccc(NC(=O)CNC(=O)Cc2ccccc2)cc1OC,-12.4%,
C=CC(COCc1ccccc1)N(CC(=O)OC)S(=O)(=O)c1cc(Br)ccc1OC (stereo not given),-14.9%,
CCN(CCCNC(=O)c1cc(Nc2ccc(OC)cc2)nc2ccccc12)c1cccc(C)c1,6.69%,
C=CCNC(=O)c1ccc2nc(-c3ccco3)c(-c3ccco3)nc2c1,-0.251%,
Nc1ccc2c(c1)C(=Cc1cccnc1)c1ccccc1-2,22.3%,
O=C(NCCc1ccco1)c1ccc(OCc2cn3ccccc3n2)cc1,23.3%,
CCOc1ccccc1NC(=S)C(=C([O-])c1ccc2c(c1)OCCO2)[n+]1ccc(CC)cc1,4.22%,
CN(C)C(=O)CCc1ccc2c3c([nH]c2c1)[C@]1(C)[C@@H](C(=O)N2CCCCC2)C[C@H](CC(=O)NCCC2=CCCCC2)C(=O)N1CC3,-13.1%,
COc1ccc(C(=O)Oc2cc(/C=N/NS(=O)(=O)c3ccc(C)cc3)ccc2OC)cc1,,16.4 µM (active)
COC(=O)C(C)Sc1nc2c(c(=O)n(C)c(=O)n2C)n1Cc1cccc(C)c1 (stereo not given),-11.1%,
Cc1ccc(Cl)cc1N1CCN(C(=O)c2cn(C)c3ccc(S(=O)(=O)N(C)C4CCCCC4)cc3c2=O)CC1,25.6%,
Cc1ccc(CNC(=O)c2cc(-c3ccccc3C)n(CC3CC(c4cccc([N+](=O)[O-])c4)=NO3)n2)cc1 (stereo not given),-13.2%,
Cc1ccc(C(CC(=O)O)NC(=O)c2ccc(S(=O)(=O)N3CCCC3)cc2)cc1 (stereo not given),0.991%,
CCc1ccc(CN(C)Cc2nc(Cc3ccccc3)no2)nc1,0%,
CCCCN1CC(COc2ccccc2)Oc2cccc(F)c2S1(=O)=O (stereo not given),-1.14%,
Cc1cc(Br)ccc1NC(=O)c1sc2ncn(CC(=O)N3CCN(c4ccccn4)CC3)c(=O)c2c1C,,18.4 µM (active)
COc1cc(C(=O)CCc2ccc3c(c2)OCO3)cc(OC)c1OC,0.0369%,
